Screening data deposited in PubChem by National Center for Advancing Translational Sciences (NCATS).
Sampled rows, rich in hits. Any-hit rate of the full collection: about 11%.
IMPase cell inh: membrane-permeable compound that blocks inositol monophosphatase | P97697 | CHO-M1 cells, IP1 accumulation, HTRF TR-FRET ratio | inhibition (IP1 accumulation), % at 46.1 µM | 120,000 tested, under 10 active; active means well fitted curve in the direction sought with a large enough effect in the signal ratio, not every such curve was filed as active; inconclusive means small, poorly fitted or top-dose-only effect, or a change in a side signal; inactive means no such curve, though single readings can be large or run the other way; the % refers to the signal ratio;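 further: cells stimulated with carbachol in lithium chloride buffer; plate controls were DMSO basal wells for no effect and reference inhibitor wells for full effect; higher means more IMPase inhibition seen as more IP1 and lower FRET ratio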
Target sequence (P97697 whole entry, looked up): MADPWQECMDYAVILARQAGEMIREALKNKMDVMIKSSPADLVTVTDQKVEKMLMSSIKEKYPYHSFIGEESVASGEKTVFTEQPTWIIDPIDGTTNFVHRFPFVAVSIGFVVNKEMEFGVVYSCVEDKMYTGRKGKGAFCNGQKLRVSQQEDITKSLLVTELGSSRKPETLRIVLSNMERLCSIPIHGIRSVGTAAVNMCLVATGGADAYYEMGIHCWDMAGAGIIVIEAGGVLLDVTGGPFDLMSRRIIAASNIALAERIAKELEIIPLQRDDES
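Seeded CHO-M1 cells were dosed with compound at up to 46 uM, stimulated with carbachol for 30 min, then lysed in IP-One detection reagents. Higher IP1 lowers the TR-FRET signal.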
HPGD inh: HPGD (human) dehydrogenase inhibition; P15428; purified HPGD, NADH fluorescence kinetic, PGE2 substrate; Potency, µM, for the others: at the highest dose activity change, negative = inhibition, hits mostly inhibitors; actives 4.3% (n = 150,000); AID 894; active means well fitted inhibition curve with a large enough effect, not every such curve was filed as active; inconclusive means small, poorly fitted or top-dose-only effect, or another doubt; inactive means no such curve, though single readings can be large or run the other way; further: potency means the concentration at half of the fitted maximal effect
Target sequence (P15428 whole entry, looked up): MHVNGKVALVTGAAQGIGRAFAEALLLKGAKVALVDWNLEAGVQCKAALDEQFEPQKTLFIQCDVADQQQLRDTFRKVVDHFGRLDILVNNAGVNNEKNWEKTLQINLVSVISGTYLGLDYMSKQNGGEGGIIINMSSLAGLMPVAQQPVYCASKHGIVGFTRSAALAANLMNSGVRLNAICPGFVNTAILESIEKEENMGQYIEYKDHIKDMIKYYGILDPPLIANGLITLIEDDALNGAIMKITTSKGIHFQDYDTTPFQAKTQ
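NADH formation kinetics: reaction with 30 uM PGE2 and 1 mM NAD+ (final), 20 nM enzyme, Tris-HCl pH 8 with Tween 20, after 15 min compound preincubation at room temperature. Fluorescence change, last versus first of five reads.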
ALDH1A1 block: inhibitors of human aldehyde dehydrogenase 1A1. P00352. Purified ALDH1A1, NADH fluorescence, propionaldehyde substrate. Potency, µM (titrated, usually from 75.3 µM), for the others: at the top dose activity, negative = inhibition, usual class: inhibitors. actives 7.3% (n = 220,000). AID 1030; active means well fitted inhibition curve with a large enough effect, not every such curve was filed as active; inconclusive means small, poorly fitted or top-dose-only effect, or another doubt; inactive means no such curve, though single readings can be large or run the other way;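 further: potency means the concentration at half of the fitted maximal effect; plate controls were no enzyme wells and a reference inhibitor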
IMPase Li cell: IMPase inhibition in cells with lithium potentiation; CHO-M1 cells, IP1 TR-FRET (IP-One), carbachol + lithium; Potency, µM (doses to about 59.4 µM), inactives show at the highest dose activity, negative = IMPase inhibition, hits mostly inhibitors; actives 0.35% (n = 210,000); AID 1457;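 further: IP1 builds up when IMPase is blocked and the TR-FRET signal falls; potency means the concentration at half of the fitted maximal effect; plate controls were basal vehicle for no effect and high inhibitor control for full effect; nearly all actives have a fitted effect of over 50% in size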
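CHO cells stably expressing M1 receptor (2000/well, cultured 16–30 h) treated 30 min at 37C with compound plus low lithium. Cytosolic IP1 by TR-FRET (665/620 ratio and 620 channel) after 10 min lysis; AC50 by Hill fit.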
PNC inhibitor: blocks assembly of the perinucleolar compartment. PC3M PTB-GFP, PNC prevalence imaging, 16 h; stronger effect = lower value. activity change (PNC), negative = inhibition, % at 10 µM. actives 3.1% (n = 140,000). AID 2417;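 active means readout at or below -70, meaning at least 70% loss of cells showing the perinucleolar compartment, a nuclear body marking cancer cells; inconclusive means readout between -30 and a set limit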;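 further: plate controls were DMSO wells for no effect and camptothecin positive control wells for full effect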
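Compounds are pinned in duplicate onto adhered PC3M cells stably expressing GFP-tagged PTB and incubated 16 h at 37 C. Cells are then fixed, nuclei stained with Hoechst, and PNC-positive cells counted.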
NPSR antag: antagonists of human neuropeptide S receptor cAMP signaling; Q6W5P4; CHO-NPSR cells, cAMP TR-FRET, antagonist mode; Potency, µM (series often up to 38.3 µM), for inactives: at the highest dose activity change, negative = inhibition, usual class: inhibitors; actives 1% (n = 220,000); AID 1461; further: potency means the concentration at half of the fitted maximal effect; nearly all actives have a fitted effect of over 50% in size
Starred values were filed as active, the others as inactive; ? = inconclusive; · = no result shown; [ ] = dose if it differs, or a comment. Unless noted, the call rests on the fitted dose curve; in most records, active means well fitted curve in the direction sought with a large enough effect; inconclusive means small, poorly fitted or top-dose-only effect, or another doubt; inactive means no such curve, though single readings can be large; an effect the other way counts as inactive or inconclusive. Unless noted, on the % scale 0 is the no-effect control and ±100 the full control effect.

SMILES | IMPase cell inh | HPGD inh | ALDH1A1 block | IMPase Li cell | PNC inhibitor | NPSR antag
O=C(COc1ccccc1-c1ccccc1)NN=C1CCCC1 | · | · | 11.2µM* | 26.0% | · | -10.1%
CCOC(=O)/C(C#N)=C/c1cc2ccccc2nc1N1CCCCC1 | · | · | 18.9µM* | ? | · | ?
N#Cc1c2c(c(-c3ccccc3Cl)[nH]c1=S)CCCC2 | · | · | -5.3% | 10µM* | · | ?
Cc1ccccc1OCCCC(=O)NCc1ccco1 | -0.9 | 25.1µM* | 3.8% | 1.7%[38.3 µM] | 14.7 | -5.1%[46.1 µM]
CCOC(=O)C1CCCN(C(=S)Nc2ccc(F)cc2)C1 (centres undefined) | · | · | 1.7% | 2.2% | · | -2.7%
Cc1cc(C)n2c(=S)[nH]nc2n1 | -12.2 | 2.82µM* | 1.41µM* | 8.0%[38.3 µM] | -139.2* | 0.6%[46.1 µM]
COc1ccc(-c2nnn(CC(=O)N(CCCO)C(C(=O)NC3CCCC3)c3ccncc3)n2)cc1 (centres undefined) | · | · | 3.2% | -4.6% | · | -26.1%
CCCn1c(SCC(=O)N2CCCC2)nc2c1c(=O)n(C)c(=O)n2C | 10.3 | · | -6.8% | · | -9.0 | 15.1%[46.1 µM]
CC1=CCC(/C=N\Nc2nnc3c(n2)[nH]c2ccccc23)CC1 (centres undefined) | · | -4.2% | 6.7% | 6.4% | -9.5 | 15.6%
CCNC(=O)CN(C1CCCCC1)S(=O)(=O)c1ccc(F)cc1 | -5.2 | -13.2% | -2.4% | -5.6%[38.3 µM] | 11.5 | 0.5%[46.1 µM]
CN(Cc1cccs1)S(=O)(=O)c1cccs1 | -7.4 | 28.2µM* | ? | 35.8%[38.3 µM] | ? | -15.2%[46.1 µM]
Cc1[nH]c2ccccc2c1C(=O)CSC(=S)N(C)C1CCCCC1 | · | -6.6% | ? | 6.3% | ? | 0.5%
COc1ccc(CN=C2NC(=O)CC(C(=O)Nc3ccccc3C)S2)cc1 (centres undefined) | 2.8 | · | -9.3% | · | 8.5 | 7.7%[46.1 µM]
CCCCCNC(=O)c1ccccc1SC | -3.1 | 14.1µM* | 8.4% | 25.8%[38.3 µM] | -4.1 | -5.6%[46.1 µM]
CN(C)CCNc1oc(/C=C/c2ccccc2)nc1C#N | ? | ? | ? | -24.1% | -3.0 | 10µM*
Nc1ccc(O)cc1C(=O)OCC(=O)C12CC3CC(CC(C3)C1)C2 | 4.2 | ? | ? | -8.2%[38.3 µM] | ? | -28.0%[46.1 µM]
Cc1cc(C(=O)N/N=C2\CC(=O)CC(C)(C)C2)c(C)n1-c1ccccc1 | · | -21.6% | ? | 6.7% | -94.6* | 10.4%
CCSc1nnc(NC(=O)CC)s1 | 9.2 | -7.5% | 3.9% | -1.8%[38.3 µM] | -13.5 | -5.3%[46.1 µM]
O=C1Cc2ccccc2Sc2ccccc21 | -3.9 | ? | ? | -23.2%[38.3 µM] | 12.1 | 1.0%[46.1 µM]
CN1CCN(/C=N/c2sc3c(c2C#N)CCCCC3)CC1 | -11.4 | -15.9% | 10µM* | -9.1%[38.3 µM] | 16.5 | -2.0%[46.1 µM]
O=C(Nc1ccc2c(c1)OCO2)c1cnn2c(C(F)(F)F)cc(-c3ccco3)nc12 | 11.0 | -10.5% | -3.0% | 21.3%[38.3 µM] | 1.2 | -15.5%[46.1 µM]
CCc1nnc(NC=C2C(=O)OC(C)(C)OC2=O)s1 | 4.6 | -14.2% | -0.5% | -0.8%[38.3 µM] | 20.5 | 0.8%[46.1 µM]
O=S(=O)(NCc1cn2ccsc2n1)c1cccs1 | -3.4 | -11.8% | -1.3% | 2.2%[38.3 µM] | -14.9 | 3.0%[46.1 µM]
Cc1ccc(NC(=S)NNC(=O)C2CC2c2ccc(C)cc2)cc1 (centres undefined) | 1.7 | -18.4% | ? | 0.2% | -100.0* | -13.4%[46.1 µM]
CCCn1c(SCC(=O)Nc2nnc(CC)s2)nnc1-c1ccncc1 | · | · | ? | -7.2% | · | 3.0%
O=C(NCC1CCCO1)c1ccc(COc2ccc(Cl)cc2)cc1 (centres undefined) | · | · | 5.4% | 11.5% | · | -6.8%
COc1ccccc1-c1nn2c(-c3ccc(C(C)(C)C)cc3)nnc2s1 | 3.9 | -23.8% | ? | -19.3%[38.3 µM] | 9.3 | -8.1%[7.67 µM]
Cc1c(NS(=O)(=O)c2ccc3nc(COc4ccccc4Cl)[nH]c3c2)c(=O)n(-c2ccccc2)n1C | · | · | 2.9% | 3.8% | · | -12.1%
